Assay outcomes from PubChem.
Sm TGR block – S. mansoni TGR enzyme inhibition. hit rate 3% among 360,000. purified TGR, DTNB reduction, TNB absorbance 405 nm. Potency, µM (series often up to 114 µM), hits mostly inhibitors; note: nearly all actives have a fitted effect of over 60% in size
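First, TGR (20 nM dispensed) and NADPH were mixed with compound. Second, a 15 min room-temperature incubation followed. Third, further NADPH and then DTNB were added to start the reaction. Finally, TNB absorbance was monitored kinetically.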
FMDV inh – blocks foot and mouth disease virus; FMDV antiviral cell-based qHTS; Potency, µM (top dose mostly 57.9 µM), hits mostly inhibitors; hit rate 1.2% among 410,000; AID 1159524; calls by dose curve; tested in HEK293T cells; note: read-out not given here; nearly all actives have a fitted effect of over 45% in size
HCV inh – blocks hepatitis C virus; Huh7.5.1 HCVcc-Cre infection, luciferase reporter, 44 h; Potency, µM (titrated, usually from 41.8 µM), most hits filed as inhibitors; hit rate 3.4% among 340,000; AID 651820
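A cell-based infection assay in which seeded cells (1,000 per well) receive test compound after 4 h, are inoculated with HCVcc-Cre at approximately 0.5 moi, and are incubated 44 h before luminescence detection.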
RE007 growth inh – less growth of the S. pombe RE007 Vpr strain | Potency, µM (highest dose often 92.2 µM), hits mostly inhibitors | hit rate 0.21% among 360,000 | S. pombe RE007 Vpr strain, BacTiter-Glo ATP luminescence, 24 h | AID 651644; active = well fitted falling curve with a large enough effect; inconclusive = small, poorly fitted or top-dose-only effect; inactive = no such curve, though single readings can be large or run the other way; note: nearly all actives have a fitted effect of over 50% in size
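Fission yeast RE007 carrying one integrated HIV-1 vpr copy, seeded at OD 0.01 in PMG+AL medium with 23 nL pinned compound. Grown 24 h at 30 degrees; viability read by BacTiter-Glo luminescence after 5 min.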
MARV entry inh – blocks Marburg virus binding to or entry into cells; Marburg virus pseudotyped entry inhibition, cell reporter; Potency, µM (highest dose often 37.8 µM), hits mostly inhibitors; AID 540276; hit rate 1.8% among 300,000; calls by dose curve; tested in HEK293 cells
Lassa entry inh – Lassa virus entry inhibition | Potency, µM (titrated, usually from 37.9 µM), usual class: inhibitors | Lassa virus pseudotype entry inhibition, cell reporter | hit rate 1.2% among 300,000 | AID 540256; calls by dose curve; tested in HEK293 cells; note: nearly all actives have a fitted effect of over 50% in size
HCV confirm – confirmation of hepatitis C virus inhibitors; shares compounds with HCV inh; HCVcc-Cre infectious virus cell assay, luciferase, inhibition; Potency, µM (highest dose often 41.8 µM), usual class: inhibitors; hit rate 78% among 640; note: nearly all actives have a fitted effect of over 80% in size
HCV cytotox – toxic to HCV host cells, flagging false HCV inhibitors; shares compounds with HCV inh; HCV host cell line cytotoxicity counterscreen; Potency, µM (top dose mostly 41.8 µM), most hits filed as inhibitors; hit rate 22% among 640; AID 720576;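 note: 44 h compound exposure; nearly all actives have a fitted effect of over 55% in size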
Of the large screens only hits and unclear results are named; the others gave an inactive call (follow-up assays come after a bar, where shown). In the library only some 7.2% were active in any assay of this set; here they are far more common. Unless noted, calls come from the whole dose curve; as a rule, active = well fitted curve in the direction sought with a large enough effect; inconclusive = small, poorly fitted or top-dose-only effect, or another doubt; inactive = no such curve, though single readings can be large; an effect the other way counts as inactive or inconclusive.

O=c1[nH]c(=O)n(Cc2ccco2)c(O)c1C=NCCN1CCOCC1	none
COc1ccc(C2CC(=O)c3cnc(NC(=O)c4cc(OC)cc(OC)c4)nc3C2)cc1 (stereo unspecified)	none
Cc1ccc(-n2c(SCC(=O)Nc3ccc(N4CCOCC4)cc3)nc3ccccc3c2=O)cc1	HCV inh inconclusive, MARV entry inh inconclusive | HCV confirm inconclusive | HCV cytotox inactive
O=C(NC1(C(F)(F)F)Oc2ccccc2O1)N1CCC2(CC1)OCCO2	Sm TGR block 17.8µM, HCV inh inconclusive, MARV entry inh inconclusive | HCV confirm inconclusive | HCV cytotox inconclusive
CC(C)N1C(=S)N=C2C=C(C(F)(F)F)C=CC21 (stereo unspecified)	none (no result: Sm TGR block, FMDV inh, HCV inh, RE007 growth inh, Lassa entry inh)
COc1ccc(OCC(=O)NCc2ccc3c(c2)CCN3C(=O)c2cccc(C)c2)cc1	Lassa entry inh inconclusive (no result: HCV inh, RE007 growth inh, MARV entry inh)
CSc1ccc(OC2(C)CCN(Cc3cc4ccccc4o3)C2)cc1 (stereo unspecified)	none (no result: Sm TGR block, HCV inh, MARV entry inh, Lassa entry inh)
C=C(C)COc1ccc(-c2nc(N)ncc2Oc2ccccc2OCC)c(O)c1	HCV inh 4.47µM, MARV entry inh inconclusive, Lassa entry inh inconclusive | HCV confirm 25µM | HCV cytotox inactive
CCOc1cc(CNCCCN2CCOCC2)cc(Br)c1OCC(=O)Nc1cccc(C(F)(F)F)c1	HCV inh inconclusive (no result: Lassa entry inh)
Cc1cnc(CNc2ncncc2-c2ccccc2C(F)(F)F)cn1	none (no result: Sm TGR block, HCV inh, RE007 growth inh, MARV entry inh, Lassa entry inh)
COc1ccc(S(=O)(=O)N(C)C)cc1NC(=O)C1CCN(c2ncnc3sc(C)c(C)c23)CC1	FMDV inh inconclusive, HCV inh 8.91µM (no result: Sm TGR block, MARV entry inh, Lassa entry inh) | HCV confirm 8.87µM | HCV cytotox inconclusive
COC(=O)N[C@H](C(C(=O)OC)=C(C)NCc1ccccc1)c1cccc(F)c1	none (no result: Sm TGR block, FMDV inh, HCV inh, RE007 growth inh, Lassa entry inh)
O=C(Nc1ccc2c(c1)Cc1ccccc1-2)c1cccnc1	HCV inh 6.31µM, Lassa entry inh inconclusive | HCV confirm inactive | HCV cytotox inactive
c1ccc(CCNc2ccc3nncn3n2)cc1	none (no result: MARV entry inh, Lassa entry inh)
CCc1ccccc1NC(=O)CSc1nc(-c2ccccc2)nn1C(=O)c1cccc([N+](=O)[O-])c1	none (no result: FMDV inh, HCV inh, RE007 growth inh, MARV entry inh, Lassa entry inh)
C=CCc1ccc(OCCOc2cccc3ccc(C)nc23)c(OC)c1	HCV inh 8.91µM, MARV entry inh inconclusive | HCV confirm 12.5µM | HCV cytotox inactive
CCOC(=O)C1(Cc2ccccc2C(F)(F)F)CCN(C2CCN(C(C)C)CC2)CC1	HCV inh 3.16µM, MARV entry inh 7.3µM, Lassa entry inh inconclusive | HCV confirm 11.2µM | HCV cytotox inactive
OC1CCCN(Cc2ccc3ccc4cccc5ccc2c3c45)C1 (stereo unspecified)	HCV inh inconclusive, MARV entry inh inconclusive (no result: FMDV inh)
COc1cc2c(cc1NC(=O)COC(=O)/C=C/c1ccc([N+](=O)[O-])cc1)oc1ccccc12	HCV inh inconclusive (no result: MARV entry inh, Lassa entry inh) | HCV confirm inconclusive | HCV cytotox inactive
COc1cc(CSc2nnnn2-c2ccc(C)cc2)cc(OC)c1OC	HCV inh inconclusive, MARV entry inh inconclusive, Lassa entry inh 3.66µM (no result: FMDV inh) | HCV confirm 1.77µM | HCV cytotox inactive
COc1cc2c(OC(C)=O)c3c(c(-c4ccc5c(c4)OCO5)c2cc1OC)C(=O)OC3	HCV inh inconclusive (no result: MARV entry inh, Lassa entry inh)
Cc1ccc(C)c(NC(=S)NC(NC(=O)Cc2cccc3ccccc23)C(Cl)(Cl)Cl)c1 (stereo unspecified)	HCV inh 2.24µM, MARV entry inh 12.6µM, Lassa entry inh 7.94µM | HCV confirm 11.2µM | HCV cytotox 31.5µM
COc1cc(-c2nc(-c3ccc4c(c3)-c3ccccc3S4(=O)=O)c(-c3ccccc3)[nH]2)cc(OC)c1OC	Sm TGR block 56.2µM, HCV inh 2µM, Lassa entry inh inconclusive | HCV confirm 1.99µM | HCV cytotox inconclusive
